The values that follow come from ChEMBL document CHEMBL1201862, “PubChem BioAssay data set” (2004).

Several values for one entry are separate records, joined by “and”; a condition that tells them apart may be missing. Equal values may be shown once. Out of some 400,000 compounds screened, about 2,100 (0.53%) were called active. Roughly 14% stayed inconclusive and do not appear here. How the calls were made is not given here. This excerpt belongs to a sample that is enriched for actives.

Ataxin-2 (Homo sapiens), sequence (Q99700 whole entry): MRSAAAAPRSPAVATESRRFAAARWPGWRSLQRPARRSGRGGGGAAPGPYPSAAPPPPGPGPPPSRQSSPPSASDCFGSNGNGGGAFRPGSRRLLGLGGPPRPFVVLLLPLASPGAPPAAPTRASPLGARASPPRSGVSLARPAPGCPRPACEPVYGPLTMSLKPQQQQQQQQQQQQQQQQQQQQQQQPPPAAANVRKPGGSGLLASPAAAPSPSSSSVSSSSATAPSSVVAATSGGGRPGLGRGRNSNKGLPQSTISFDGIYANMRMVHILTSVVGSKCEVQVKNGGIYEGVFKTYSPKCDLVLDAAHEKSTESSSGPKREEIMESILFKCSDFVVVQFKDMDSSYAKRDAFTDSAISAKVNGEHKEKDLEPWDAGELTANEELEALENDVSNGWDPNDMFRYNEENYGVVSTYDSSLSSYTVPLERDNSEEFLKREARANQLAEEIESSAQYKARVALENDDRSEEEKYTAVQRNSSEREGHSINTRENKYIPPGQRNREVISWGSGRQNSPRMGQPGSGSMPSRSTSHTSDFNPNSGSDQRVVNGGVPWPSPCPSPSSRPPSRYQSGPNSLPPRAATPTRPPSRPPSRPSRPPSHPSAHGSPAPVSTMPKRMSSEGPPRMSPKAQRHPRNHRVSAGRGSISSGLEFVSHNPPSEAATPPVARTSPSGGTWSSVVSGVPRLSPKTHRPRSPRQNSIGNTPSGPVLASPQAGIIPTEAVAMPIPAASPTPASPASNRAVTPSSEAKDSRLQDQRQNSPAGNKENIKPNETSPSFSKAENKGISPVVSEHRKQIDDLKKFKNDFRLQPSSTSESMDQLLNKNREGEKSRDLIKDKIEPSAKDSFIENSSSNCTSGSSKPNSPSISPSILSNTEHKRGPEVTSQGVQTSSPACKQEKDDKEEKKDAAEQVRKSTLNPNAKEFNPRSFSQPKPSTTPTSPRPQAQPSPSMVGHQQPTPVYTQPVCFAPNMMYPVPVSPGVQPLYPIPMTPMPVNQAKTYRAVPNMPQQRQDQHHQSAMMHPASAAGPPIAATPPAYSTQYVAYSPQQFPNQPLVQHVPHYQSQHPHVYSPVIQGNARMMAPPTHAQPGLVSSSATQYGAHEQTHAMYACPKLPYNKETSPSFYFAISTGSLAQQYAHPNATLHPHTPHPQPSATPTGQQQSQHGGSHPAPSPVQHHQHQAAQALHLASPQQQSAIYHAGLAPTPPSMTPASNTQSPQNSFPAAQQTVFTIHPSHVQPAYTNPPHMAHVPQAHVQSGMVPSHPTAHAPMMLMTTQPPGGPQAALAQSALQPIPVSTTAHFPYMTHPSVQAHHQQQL

The experiment has as its target Ataxin-2 (Homo sapiens) (UniProt Q99700). Put plainly: qHTS for Inhibitors of ATXN expression. The class given is functional. Background: Quantitative high-throughput screening tests each substance at several concentrations.
With `C/C(=N\Nc1nc2ccccc2[nH]1)c1cc2ccccc2o1`, the Potency entry is “inactive”.

Turning to `Cn1ccnc1C(=O)C1CCCN(Cc2c[nH]nc2-c2ccc(-c3ccccc3)cc2)C1` (configuration not stated), the Potency entry was “inactive”.

In the case of `CCCCNC(=O)c1ccc(Cn2c(=S)[nH]c3c([nH]c4ccc(OC)cc43)c2=O)cc1`, the Potency is 39.8 µM (active).

`COc1cccc(NC(=O)COC(=O)CCC(=O)c2cccs2)c1`: the Potency entry is “inactive”.

With `Cc1cccc(C)c1OCC(O)CN1CCC(CN2C(=O)c3cccc4cccc(c34)C2=O)CC1` (configuration not stated), the Potency was 25.1 µM (active).

As for `COc1cccc(-n2cnnc2S)c1`, the Potency entry was “inactive”.

With `Cc1c(C(=O)NCc2ccc3c(c2)cc(C)n3C)cccc1[N+](=O)[O-]`, the Potency result is “inactive”.

In the case of `COc1ccc(CNc2cccc3[nH]c(C(F)(F)F)nc23)cc1OC`, the Potency entry is “inactive”.

For the compound `COc1cc(C)c2sc3ccccc3c(=O)c2c1NCCN(C)C`, the Potency is 44.7 µM (active).

For `CC(=O)Nc1nc2n(n1)C(c1ccccc1)C=C(c1ccccc1)N2` (configuration not stated), the Potency entry was “inactive”.

As for `CCN(CC)CCNC(=O)C(Cl)=C1C(Cl)=C(Cl)C(Cl)=C1Cl`, the Potency is 44.7 µM (active).

For `Cc1ccc(CNC(=O)Cn2ncn3cccc3c2=O)cc1`, the Potency result is “inactive”.

Take `COc1ccc(C2c3ccc4ccccc4c3Oc3ncn(CCN4CCOCC4)c(=N)c32)cc1` (configuration not stated): the Potency was 14.1 µM (active).

Take `CCC(=O)Nc1c(C#N)c2nc3ccccc3nc2n1-c1ccc(C)cc1`: the Potency entry is “inactive”.

As for `Cc1ccccc1C(=O)OC1CCN(C)CC1`, the Potency result is “inactive”.

On to `Cc1ccc(C)c(OCC(O)CN2CCC(Cc3ccccc3)CC2)c1` (configuration not stated), for which the Potency was 39.8 µM (active).

In the case of `O=c1cc(CN2CCN(S(=O)(=O)c3cccc(Cl)c3)CC2)c2ccc(O)cc2o1`, the Potency entry is “inactive”.

On to `CC/N=c1\scc(C)n1/N=C/c1cc(Br)c(O)c(OC)c1`, for which the Potency entry is “inactive”.

With `COc1cccc(-c2nc(SCC(=O)Nc3nc(-c4ccccc4)c(C)s3)nc(O)c2C#N)c1`, the Potency entry is “inactive”.

As to `O=c1oc2c(CN3CCN(CCO)CC3)c(O)ccc2cc1-c1ccccn1`, the Potency result is “inactive”.

As to `O=C1N=C(N2CCCCC2)S/C1=C\c1ccc(Br)cc1`, the Potency result was “inactive”.

Turning to `CC1=CC2=NC(=O)/C(=C\c3cc(C)n(-c4ccccc4)c3C)C(=N)N2O1`, the Potency entry is “inactive”.

For `O=C(CCCN1C(=O)c2cccnc2C1=O)Nc1ccccc1F`, the Potency result was “inactive”.

Consider `CCOc1ccc(CCNC(=O)Cn2ncn3nc(-c4ccc(OC)cc4)cc3c2=O)cc1OCC`, for which the Potency entry was “inactive”.

With `CCCn1c(/C=N/Nc2nc3ccccc3[nH]2)nc2ccccc21`, the Potency is 35.5 µM (active).

For `C/C(=N\NC(=O)c1ccc(Br)cc1)C1C(=O)c2ccccc2C1=O`, the Potency was 35.5 µM (active).

Regarding `Cc1ccccc1CSc1nnc(-c2cnccn2)n1C`, the Potency result was “inactive”.

In the case of `COC(=O)[C@]12CCCCC=C1N(Cc1ccc(Cl)cc1Cl)C(=O)[C@H](CC(=O)N1CCN(C(=O)C3CC3)CC1)C2`, the Potency was 35.5 µM (active).

With `O=C(O)CC/C(=N/NC(=O)CNC(=O)Cc1ccccc1)c1ccccc1`, the Potency entry is “inactive”.

Turning to `COCCNC(=O)c1cnn2c(C(F)(F)F)cc(-c3ccc(C)cc3)nc12`, the Potency result is “inactive”.

`CC1(C(=O)Nc2cccc3cccnc23)CCN1Cc1ccc(-c2ccccc2)o1` (configuration not stated): the Potency was 6.31 µM (active).

For the compound `O=C1c2cccc3c([N+](=O)[O-])ccc(c23)C(=O)N1c1ccccn1`, the Potency result was “inactive”.

For `CC(C)c1ccc(CN2CCN(C(=O)CCl)CC2)cc1`, the Potency was 15.8 µM (active).

On to `CC(C)OC(=O)CC(=O)CSc1nc2c(c(-c3cccs3)c1C#N)CCC2`, for which the Potency entry was “inactive”.

Consider `CCc1c(-c2ccccc2)nc2nc(C)c(C)nn12`, for which the Potency result was “inactive”.

With `O=C(NCc1ccccn1)c1cc2ccccn2n1`, the Potency entry was “inactive”.

In the case of `O=C(Nc1ccccc1)c1ncoc1-c1ccc(Cl)cc1`, the Potency entry is “inactive”.

Take `CCOC(=O)C1CCCN(CCC(=O)Nc2cc(C)ccc2C)C1` (configuration not stated): the Potency result is “inactive”.

In the case of `CCn1c(=N)c(S(=O)(=O)c2ccccc2)cc2c(=O)n3ccccc3nc21`, the Potency entry is “inactive”.

With `COc1ccc(C)cc1NC(=O)c1sc2ncnc(N3CCN(c4ccccn4)CC3)c2c1C`, the Potency result is “inactive”.

Turning to `Cc1ccc(S(=O)(=O)NCCc2cn3nc(C)c(C)nc3n2)cc1C`, the Potency entry was “inactive”.

On to `CCOc1ccc(-c2c(=O)n(OCc3nc4ccccc4[nH]3)c3ccccc3[n+]2[O-])cc1`, for which the Potency entry is “inactive”.

As to `Cc1cc(C)n(-c2ccc(C(=O)Nc3ccc(C)c(S(=O)(=O)N4CCOCC4)c3)cc2)n1`, the Potency was 12.6 µM (active).

On to `CCN(C(=O)CSc1nnc(C2CC2)n1-c1ccccc1)C1CCS(=O)(=O)C1` (configuration not stated), for which the Potency result was “inactive”.

Turning to `CC(=O)Nc1cccc(NC(=O)CSc2ncc(C(=O)Nc3ccccc3)c(=O)n2C)c1`, the Potency is 39.8 µM (active).

Consider `COc1ccc(N2C(=O)CC(Nc3ccc(C(=O)O)cc3)C2=O)cc1OC` (configuration not stated), for which the Potency entry was “inactive”.

In the case of `O=C(CSc1cccc[n+]1[O-])c1cc(Cl)ccc1Cl`, the Potency was 3.77 µM (active).

Consider `COc1ccccc1NC(=O)c1sc2nc(Cc3ccccc3)cc(C(F)(F)F)c2c1N`, for which the Potency result was “inactive”.

On to `Clc1ccc(-n2c(-c3cccc(Br)c3)nc3nc4ccccc4nc32)cc1`, for which the Potency result was “inactive”.

On to `Cc1ccc2[nH]c3ccccc3c(=O)c2c1`, for which the Potency entry is “inactive”.

As for `N=c1c(C(=O)NCC2CCCO2)cc2c(=O)n3ccccc3nc2n1C1CCCCC1` (configuration not stated), the Potency result is “inactive”.

In the case of `COc1cc(/C=C2\CCc3c2nc2ccccc2c3C(=O)O)cc(OC)c1OC`, the Potency result was “inactive”.

For the compound `CCN(CC)C(=O)c1cccc(-c2csc(C(O)c3ccccc3)n2)c1` (configuration not stated), the Potency was 35.5 µM (active).

Turning to `COCCn1c(SCC(=O)Nc2ccc(NC(C)=O)cc2)nc2ccccc2c1=O`, the Potency entry was “inactive”.

For `Cc1ccc(NC(=S)N(CCCN2CCCC2)Cc2cccn2Cc2ccc(Cl)cc2)cc1`, the Potency is 39.8 µM (active).

For the compound `CCN(CC)CCNC(=O)c1cc2cc(Br)ccc2s1`, the Potency result is “inactive”.

Consider `CCOC(=O)CCS(=O)(=O)c1nc(-c2ccccc2)cc(C(F)(F)F)n1`, for which the Potency is 31.6 µM (active).

In the case of `Clc1cccc2sc(N3CCN(c4ccccc4)CC3)nc12`, the Potency entry is “inactive”.

As to `C[C@H](NC(=O)c1[nH]cnc1C(=O)Nc1ccc(CNC(=O)OC(C)(C)C)cc1)C(=O)OCc1ccccc1`, the Potency was 39.8 µM (active).

For the compound `O=C1OCCN=C1/C=C(\O)c1ccc(Cl)cc1`, the Potency result was “inactive”.

Take `O=C(Cn1sc2ccccc2c1=O)Nc1ccccc1`: the Potency is 39.8 µM (active).

`CN(C)CCCN(C(=O)c1ccco1)c1nc2ccc(Cl)cc2s1`: the Potency was 39.8 µM (active).

On to `O=C(c1ccccc1Cl)N1N=C(c2cccs2)CC1c1cccc(O)c1` (configuration not stated), for which the Potency entry is “inactive”.

Consider `Fc1cccc(Cl)c1CNc1ccc(N2CCCC2)cc1`, for which the Potency entry is “inactive”.

As to `Cc1ccc2c(c1)[nH]c1c(N3CCN(Cc4ccccc4)CC3)ncnc12`, the Potency is 11.2 µM (active).

In the case of `O=Cc1cn(CC(=O)N2CCc3ccccc32)c2ccccc12`, the Potency result is “inactive”.

For the compound `COc1cc(C(=O)N2C(=O)c3cccc(N)c3C2=O)cc(OC)c1OC`, the Potency result was “inactive”.

`O=C1c2c(O)ccc(O)c2C(=O)c2c(NCCNCCO)ccc(NCCNCCO)c21`: the Potency is 2.99 µM (active) and 20 µM (active).

For the compound `COc1cccc(/C=N/NC(=O)c2ccc(=O)n(C)c2)c1O`, the Potency result was “inactive”.

As to `COc1ccc(C2CC(c3ccc(Cl)cc3)=NN2c2ccc(S(N)(=O)=O)cc2)cc1` (configuration not stated), the Potency entry is “inactive”.

On to `Cn1c(-c2c(N)n(CCCc3ccccc3)c3nc4ccccc4nc23)nc2ccccc21`, for which the Potency result is “inactive”.

Consider `C/C(=N\NC(=S)NCCc1ccccc1)c1ccc(Cl)cc1Cl`, for which the Potency entry was “inactive”.

Take `O=c1oc2ccccc2cc1-c1nc2c(s1)CCCC2`: the Potency result is “inactive”.

On to `O=S(=O)(Nc1ccc(Cl)cc1)c1ccc(N2CCOCC2)c(NC(=S)NC2CC2)c1`, for which the Potency entry is “inactive”.

With `CC(=O)Oc1ccc2cc(-c3cccnc3)c(=O)oc2c1`, the Potency result was “inactive”.

For `CCCCn1c(N)c(N(CC)C(=O)c2cc(OC)cc(OC)c2)c(=O)[nH]c1=O`, the Potency result is “inactive”.

Regarding `N#Cc1cccc(Cn2cc(C(F)(F)F)ccc2=O)c1`, the Potency entry was “inactive”.

Regarding `CC[C@H](CO)Oc1cc(NCc2cccc(N)c2)c2ncn(C(C)C)c2c1`, the Potency was 31.6 µM (active).

Take `CC(C)(NC(=O)c1cc(Cl)c2ccccc2c1O)C(=O)O`: the Potency result is “inactive”.

In the case of `COC(=O)C1=C(C)N(Cc2ccccc2)C(NCc2cc(OC)c(OC)c(OC)c2)=N[C@H]1c1ccc(Br)cc1`, the Potency was 35.5 µM (active).

In the case of `COc1ccc(C(C(=O)NC2CCCC2)N(C(=O)c2ccco2)c2cc3c(cc2C(C)=O)OCO3)cc1` (configuration not stated), the Potency entry is “inactive”.

`O=S(=O)(NCc1ccccc1)c1ccc(S(=O)(=O)N2CCCC2)cc1`: the Potency entry is “inactive”.

For `COc1ccc(Cl)cc1NC(=O)Cn1c(=O)n(CCCC(=O)NCCc2ccc(OC)c(OC)c2)c(=O)c2ccccc21`, the Potency was 39.8 µM (active).

Take `CCCCCn1cc[n+](-c2nc3ccccc3nc2[N-]S(=O)(=O)c2ccccc2)c1`: the Potency result was “inactive”.

As to `CCOC(=O)C1(C)C=C(Nc2ccc(NC(C)=O)cc2)C(=O)N1c1ccc(NC(C)=O)cc1` (configuration not stated), the Potency entry is “inactive”.

On to `O=C(Nc1ccc(S(=O)(=O)Nc2cnc3ccccc3n2)cc1)c1ccc([N+](=O)[O-])cc1Cl`, for which the Potency result was “inactive”.

On to `Cc1ccccc1OCC(=O)OCC(=O)c1ccc[nH]1`, for which the Potency entry was “inactive”.

With `Cc1ccc2cccc(NS(=O)(=O)c3ccccc3)c2n1`, the Potency entry is “inactive”.

In the case of `CCCCN(C(=O)CSc1nnc2ccccn12)c1c(N)n(Cc2ccccc2)c(=O)[nH]c1=O`, the Potency entry was “inactive”.

With `NS(=O)(=O)c1ccc(CCN2C(=O)/C(=C\c3ccc(Cl)cc3)SC2=S)cc1`, the Potency was 17.8 µM (active).

Turning to `O=C(COC(=O)c1ccc(C(F)(F)F)cc1)NC(=O)NC1CCCC1`, the Potency entry is “inactive”.

As to `Cn1c(SC2=CS(=O)(=O)c3ccccc32)nc2ccccc21`, the Potency was 15.8 µM (active).

Turning to `COC(=O)c1ccc2[nH]c3cccc(/C(=C/c4ccccc4)c4ccccc4)c3c2c1`, the Potency was 39.8 µM (active).

`Cc1ccccc1NC(=O)c1cc(S(=O)(=O)N2CCCCC2)ccc1N1CCOCC1`: the Potency entry is “inactive”.

With `O=[N+]([O-])c1cc(S(=O)(=O)N2CCCCCC2)ccc1Cl`, the Potency is 42.3 µM (active).

Take `Cc1ccc(S(=O)(=O)N2CCCc3cc(NS(=O)(=O)c4ccc(F)cc4)ccc32)cc1`: the Potency is 39.8 µM (active).

`CCCCCOc1ccc(Br)cc1CSC(=N)N`: the Potency was 35.5 µM (active).
